Several values for one entry are separate records, joined by “and”; a condition that tells them apart may be missing. Equal values may be shown once. Inconclusive results are not listed. Activity calls are given as the source filed them. Unless noted, calls follow the shape of the dose curve; as a rule, active = well fitted curve in the direction sought with a large enough effect; inconclusive = small, poorly fitted or top-dose-only effect, or another doubt; inactive = no such curve, though single readings can be large; an effect the other way counts as inactive or inconclusive.
Experiments:
[1] = High-throughput drug toxicity screening in the BPDCN cell line Cal-1 (AID 1224825; call rule not given here); settings: Cal-1 BPDCN cell viability, qHTS; at 45.8 µM (top of the series) unless noted
How it was run: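 500 Cal-1 cells/well, RPMI + glutamine + 10% FBS (phenol red-free); cpd added by pin tool; 48 h, 37C, 5% CO2; CTG 15 min RT, lumi read. Normalised: DMSO 100%, bortezomib 9.2 uM 0%.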

[2] = qHTS assay for measurement of the activity of small molecule inhibitors on Zika virus induced Caspase-3 activity in human iPSC derived neural progenitor cells (hNPCs) (AID 1224857); also: % of control where 0% means no effect; nearly all actives have a fitted effect of over 65% in size
How it was run: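 Pretreat hNPCs with compound 1 h; infect ZIKV 2 FFU/cell; 6 h 37 C, 5% CO2; Caspase-Glo 3/7, 30 min RT; luminescence; normalize to no-virus and virus-only wells.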

[3] = qHTS assay for measurement of the activity of small molecule inhibitors on Zika virus induced Caspase-3 activity in human astrocytoma cells (AID 1224859);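 also: plate controls were ZIKV-infected untreated cells for no effect and uninfected cells for full effect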
How it was run: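 Human SNB-19 astrocytoma cells in RPMI 1640 with 10% FBS receive compound one hour ahead of Zika virus at 2 FFU/cell. After 6 h infection, caspase-3/7 activity is detected by Caspase-Glo luminescence.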

[4] = qHTS Screen of the MIPE 4.0 Collection Against Ewings Sarcoma (RDES) (AID 1259252); also: nearly all actives have a fitted effect of over 35% in size; also: potency is read from the fitted curve at half-maximal effect
How it was run: (§1)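 After a 4 h attachment period in RPMI/5% FBS, cells were pin-dosed with test compounds; DMSO served as negative and 9.2 uM bortezomib (final) as positive control. Luminescent CellTiter-Glo signal at 48 h defined viability.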

[5] = qHTS Screen of the MIPE 4.0 Collection Against Ewings Sarcoma (TC71) (AID 1259253); also: nearly all actives have a fitted effect of over 40% in size; also: potency is read from the fitted curve at half-maximal effect
How it was run: as §1

[6] = qHTS Screen of the MIPE 4.0 Collection Against Ewings Sarcoma (EW8) (AID 1259255); also: nearly all actives have a fitted effect of over 35% in size; also: potency is read from the fitted curve at half-maximal effect;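 as to viability: 100% = DMSO-treated cells and 0% = medium-only wells without cells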
How it was run: as §1

[7] = qHTS Screen of the MIPE 4.0 Collection Against Ewings Sarcoma (TC32) (AID 1259256); also: nearly all actives have a fitted effect of over 45% in size; also: potency is read from the fitted curve at half-maximal effect
How it was run: as §1

[8] = P-glycoprotein substrates identified in KB-8-5-11 adenocarcinoma cell line, qHTS therapeutic library screen (AID 1346987); also: nearly all actives have a fitted effect of over 65% in size; also: potency is read from the fitted curve at half-maximal effect
How it was run: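 P-gp-mediated resistance screen: KB-8-5-11 cells treated 72 h with compounds in dose-response. CellTiter-Glo viability.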

[9] = qHTS of pediatric cancer cell lines to identify multiple opportunities for drug repurposing: Primary screen for SJ-GBM2 cells (AID 1347091); also: potency is read from the fitted curve at half-maximal effect
How it was run: (§2)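 Cell viability, CellTiter-Glo luminescence; 500-1,000 cells/well, 8- or 11-point titration, 48 h compound exposure at 37 degrees C, 5% CO2. Controls: DMSO neutral, bortezomib 2.3 µM final as positive.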

[10] = qHTS of pediatric cancer cell lines to identify multiple opportunities for drug repurposing: Primary screen for A673 cells (AID 1347092); also: nearly all actives have a fitted effect of over 45% in size; also: potency is read from the fitted curve at half-maximal effect
How it was run: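 A673 cells (500-1,000 cells/well in growth media) were pre-incubated 5 h at 37 degrees C, then exposed to compounds for 48 h. Viability was read as CellTiter-Glo luminescence; concentration-response curves came directly from the primary screen.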

[11] = qHTS of pediatric cancer cell lines to identify multiple opportunities for drug repurposing: Primary screen for SK-N-MC cells (AID 1347093); also: potency is read from the fitted curve at half-maximal effect
How it was run: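 Metabolically active cells were quantified by ATP-dependent luminescence (CellTiter-Glo, 15 min at room temperature) following 48 h treatment. Cells had been plated at 500-1,000 per well and settled for 5 h beforehand.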

[12] = qHTS of pediatric cancer cell lines to identify multiple opportunities for drug repurposing: Primary screen for BT-37 cells (AID 1347094); also: potency is read from the fitted curve at half-maximal effect
How it was run: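 Cells plated at 500-1,000/well in growth medium, compounds added after 5 h. MIPE tested at 11 points (from 0.78 nM), NPC at 8 points (from 0.59 nM). CellTiter-Glo luminescence after 48 h; concentration-response curves from primary screen.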

[13] = NS1 protein of Zika virus - qHTS assay to identify small molecule inhibitors in human HEK 293 cells (AID 1347053); also: nearly all actives have a fitted effect of over 55% in size; also: potency is read from the fitted curve at half-maximal effect
How it was run: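 HEK 293; 20 h pre-culture, 37 C/5% CO2; cpd 1 h pre-infection; ZIKV MR766, MOI = 0.5, 24 h, 37 C; TR-FRET NS1 readout (two anti-NS1 Abs); norm. to no-virus vs infected.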

[14] = qHTS of pediatric cancer cell lines to identify multiple opportunities for drug repurposing: Primary screen for TC32 cells (AID 1347089); also: nearly all actives have a fitted effect of over 60% in size; also: potency is read from the fitted curve at half-maximal effect
How it was run: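 Luminescent CellTiter-Glo read-out of metabolically active TC32 cells after 48 h compound exposure. Primary: MIPE 11-point, 0.78 nM–46 µM; NPC 8-point, 0.59 nM–46 µM. Confirmatory: 11-point dilutions.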

[15] = qHTS of pediatric cancer cell lines to identify multiple opportunities for drug repurposing: Primary screen for DAOY cells (AID 1347090); also: nearly all actives have a fitted effect of over 55% in size; also: potency is read from the fitted curve at half-maximal effect
How it was run: as §2

Compound | viability (% of control) [1] | Potency [2] | Potency [3] | Potency [4] | Potency [5] | Potency [6] | Potency [7] | Potency [8] | Potency [9] | Potency [10] | Potency [11] | Potency [12] | Potency [13] | Potency [14] | Potency [15]
CN1CCCN(C(=O)c2cccc(-c3ccc(C=C4C(=O)Nc5ccc(Cl)cc54)o3)c2)CC1 | 2.05% | inactive | inactive | 20.9 µM (active) | 16.6 µM (active) | 10.5 µM (active) | 18.7 µM (active) | 16.6 µM (active) | 16.6 µM (active) | 18.7 µM (active) | 14.8 µM (active) | 6.85 µM (active) |  |  | 
COc1ccc(S(=O)(=O)Nc2cc(-c3c(O)ccc4ccccc34)c(O)c3ccccc23)cc1 | 3.97% | inactive | inactive | 16.6 µM (active) | 10.5 µM (active) | 4.18 µM (active) | 18.7 µM (active) |  | 18.7 µM (active) | 7.43 µM (active) | 3.32 µM (active) | 24.3 µM (active) | inactive | inactive | 
COc1cc2c(cc1O)CCC1C2CC[C@@]2(C)C1CC[C@@H]2O (stereo partly specified) | 10.9% | inactive | inactive | 7.43 µM (active) | 2.64 µM (active) | 3.32 µM (active) | 2.64 µM (active) | 1.32 µM (active) | 0.833 µM (active) | 3.72 µM (active) | 6.62 µM (active) |  |  | 18.6 µM (active) | 
COc1ccc(C[C@@H](C)[C@@H](C)Cc2ccc(OC)c(OC)c2)cc1OC | 8.52% | inactive | inactive | 0.743 µM (active) | 1.18 µM (active) | 1.18 µM (active) | inactive | 7.43 µM (active) | 0.418 µM (active) | 0.935 µM (active) | 0.833 µM (active) | 0.968 µM (active) |  | 9.3 µM (active) | 
Oc1cc(-c2nc(-c3ccccc3)[nH]c2-c2ccncc2)ccc1Cl | 5.51% | inactive | inactive | 18.7 µM (active) | 26.4 µM (active) | 23.5 µM (active) | 18.7 µM (active) |  | 4.69 µM (active) |  | 0.662 µM (active) | 3.85 µM (active) | 37.2 µM (active) | inactive | 
c1ccc(CNc2nc(NCc3ccccc3)c3ccccc3n2)cc1 | 2.67% | inactive | inactive | 20.9 µM (active) | 26.4 µM (active) | 20.9 µM (active) | 23.5 µM (active) | 20.9 µM (active) |  | 4.69 µM (active) | 11.8 µM (active) |  |  | inactive | 
COc1ccc(Nc2nccc(NCCO)n2)cc1 | 111% | inactive | inactive | inactive | inactive | inactive | inactive |  | inactive | inactive |  | inactive | inactive | inactive | 
C=C1C(=CC=C2CCC[C@]3(C)[C@@H]([C@H](C)CCCC(C)(C)O)CC[C@@H]23)C[C@@H](O)C[C@@H]1O | 6.91% | inactive | inactive | 2.64 µM (active) | 2.96 µM (active) | 5.26 µM (active) | 3.72 µM (active) |  | 13.2 µM (active) | 1.48 µM (active) | 1.48 µM (active) | 6.85 µM (active) | inactive | 16.5 µM (active) | 4.69 µM (active)
CC(N[C@H]1CCCC[C@H]1NC(=O)c1ccc(Cl)cc1)c1cccc2ccccc12 (stereo partly specified) | 20.6% | inactive | inactive | inactive | inactive | inactive | inactive |  |  | 0.743 µM (active) | 0.0209 µM (active) | 1.53 µM (active) | inactive | inactive | 0.0296 µM (active)
CC(C=CC1=C(C)CCCC1(C)C)=CC=CC(C)=CC(=O)Nc1ccc(O)cc1 | 4.87% [at 92.2 µM] | inactive | inactive | 2.41 µM (active) | 5.4 µM (active) | 4.29 µM (active) | 12.1 µM (active) | 24.1 µM (active) | 38.2 µM (active) |  | 3.82 µM (active) | 17.7 µM (active) |  |  | 42.9 µM (active)
CC(=O)OCC(=O)[C@@]1(O)CC[C@H]2[C@@H]3CCC4=CC(=O)CC[C@]4(C)[C@@H]3C(=O)C[C@@]21C | 111% | inactive | inactive | inactive | inactive | inactive | inactive |  | inactive | inactive |  | inactive | inactive | inactive | inactive
CC(C)(C)[N+]([O-])=Cc1ccc(S(=O)(=O)O)cc1S(=O)(=O)O | 111% | inactive | inactive | inactive | inactive | inactive | inactive | inactive | inactive | inactive | inactive | inactive |  | inactive | 
COc1ccc(C(C)=O)c(O)c1 | 35.9% | inactive | inactive | inactive | inactive | inactive | inactive |  |  | 2.96 µM (active) | 0.0372 µM (active) |  | inactive | inactive | 1.87 µM (active)
C[C@](Cc1c[nH]c2ccccc12)(NC(=O)OC1C2CC3CC(C2)CC1C3)C(=O)NC[C@H](NC(=O)CCC(=O)O)c1ccccc1 (stereo partly specified) | 4.7% | inactive | inactive | inactive | inactive | inactive | inactive | inactive | inactive |  | 20.9 µM (active) | inactive |  | inactive | 
COc1ccc(S(=O)(=O)Nc2cccnc2Nc2ccc(O)cc2)cc1 | 8.72% | inactive | inactive | 0.0833 µM (active) | 0.148 µM (active) | 0.0935 µM (active) | inactive | 418 nM (active) and 920 nM (active) | 0.0235 µM (active) | 0.235 µM (active) | 0.296 µM (active) | 0.344 µM (active) |  | 8.29 µM (active) | 
COc1ccc(C=Cc2cc(OC)c(OC)c(OC)c2)cc1NC(=O)[C@H](N)CO | 7.97% | inactive | inactive | 0.0023 µM (active) | 0.0033 µM (active) | 0.0042 µM (active) | inactive | 0.0059 µM (active) | 0.001 µM (active) |  | 0.0118 µM (active) | 0.0172 µM (active) |  | 0.0415 µM (active) | 
CC(C)N1[N]C(=C2C=c3cc(O)ccc3=N2)c2c(N)ncnc21 | 2.77% | inactive | inactive | 1.87 µM (active) | 0.372 µM (active) | 0.418 µM (active) | 0.209 µM (active) | 0.105 µM (active) | 0.0935 µM (active) |  | 0.148 µM (active) | 0.344 µM (active) |  | 2.94 µM (active) | 
COc1ccc(CCC(=O)c2c(O)cc(O[C@@H]3O[C@H](CO)[C@@H](O)[C@H](O)[C@@H]3O[C@@H]3O[C@@H](C)[C@H](O)[C@@H](O)[C@@H]3O)cc2O)cc1O | 106% | inactive | inactive | 9.35 µM (active) | 9.35 µM (active) | 10.5 µM (active) | 9.35 µM (active) | inactive | inactive | 9.35 µM (active) | 3.32 µM (active) | inactive |  | inactive | 
CCn1c(=O)c2c(nc(C=Cc3ccc(OC)c(OC)c3)n2C)n(CC)c1=O | 99.5% | inactive | inactive | inactive | inactive | inactive |  | inactive | inactive |  |  | inactive | inactive | inactive | inactive

From PubChem BioAssay (NCATS)
